{"source": "PubChem BioAssay (Tox21)", "note": "Inconclusive results are not listed. Values without a mark were called inactive. Activity calls are given as the source filed them. Calls come from the whole dose curve; as a rule, active = well fitted cell-killing curve with a large enough effect in the repeat runs; inconclusive = weak or mixed curves, or effect the other way; inactive = flat fitted curve, though single readings scatter. % is set by controls: 0 for no effect and ±100 for the full control effect.", "data": [{"assay": "cAMP Responsive Elements (CRE) small molecule agonists, cell-based qHTS assay: qHTS cell viability counter screen (AID 2060914);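 note: viability read after 3 h of compound exposure; nearly all actives have a fitted effect of over 50% in size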", "conditions": "CRE-bla HEK293T viability, CellTiter-Glo luminescence, 5 h; series mostly up to 92.4 µM; activity change, negative = cytotoxicity: at the top concentration", "excerpt": "National Center for Advancing Translational Sciences [NCATS]\nDivision of Preclinical Innovation [DPI]\nU.S. Environmental Protection Agency [EPA]\nNational Institutes of Environmental Health Sciences [NIEHS]\nNational Toxicology Program [NTP]\nU.S. Food and Drug Administration [FDA]\nCREB (cyclic-AMP Responsive Element Binding Protein) is a cellular transcription factor. It binds to certain DNA sequences called cAMP Responsive Elements (CRE) and regulates the transcription of the genes. […] This cell line can be used to find agonists/antagonists of the cyclic AMP signaling pathway. The activation of the report gene under culture conditions can be detected by fluorescence intensity. This cell line has been used to screen the Tox21 10K compound library to identify agonists that induce oxidative stress. The cytotoxicity of the Tox21 compound library against the CRE-bla cell line was tested in parallel by measuring the cell viability using CellTiter-Glo assay (Promega, Madison, WI) in the same wells.\nTox21 Assay Protocol Summary:\nCRE-bla Hek 293T cells were suspended in assay medium (DMEM containing 10% dialyzed FBS, 0.1 mM NEAA, 1 mM sodium pyruvate and 25 mM HEPES) and dispensed at 2,000 cells/5 uL /well into 1536-well black wall/clear bottom plates using a Multidrop Combi (ThermoFisher Scientific, Waltham, MA) dispenser. After the assay plates were incubated at 37 C/5% CO2 for 18 hrs, 23 nL of compounds dissolved in DMSO, positive controls or DMSO only was transferred to the assay plate by a pintool workstation (Kalypsys, San Diego, CA). After the plates were incubated at 37 C/5% CO2 for 3 hrs, 1 uL of LiveBLAzer B/G FRET substrate (Invitrogen, Carlsbad, CA) was added to each well using Bioraptr Flying Reagent Dispenser (FRD, Aurora Discovery, San Diego, CA). The plates were incubated at room temperature for 2 h, then fluorescence intensities were measured using an Envision plate reader (PerkinElmer, Shelton, CT) at Excitation 405nm, Emission 460nm and 530nm. The % activity was determined from the ratio of 460nm/530nm. For cell viability readout that measures cytotoxicity, 4 uL /well of CellTiter-Glo reagent was added into the assay plates using Bioraptr FRD. After 30 min incubation at room temperature, the luminescence intensity in the assay plates was measured using a ViewLux (PerkinElmer, Shelton, CT) plate reader.", "values": [{"compound": "O=C(O)c1ccc(O)cc1", "Potency": "inactive"}, {"compound": "CCOC(=O)NNc1ccc(N(CC)CC(C)O)nn1", "note": "(stereo not given)", "activity change, negative = cytotoxicity": "1.1% [at 42.5 µM]"}, {"compound": "CC(=O)C(C)=O", "activity change, negative = cytotoxicity": "-10.7%"}, {"compound": "NCCOCCO", "Potency": "inactive"}, {"compound": "CO[Si](OC)(OC)OC", "activity change, negative = cytotoxicity": "6.12%"}, {"compound": "Cc1c(C)c([N+](=O)[O-])c(C(C)(C)C)c([N+](=O)[O-])c1C", "activity change, negative = cytotoxicity": "-16.7%"}, {"compound": "O=C(O)c1cccc(C(=O)O)n1", "activity change, negative = cytotoxicity": "3.62%"}, {"compound": "COc1ccccc1C=O", "activity change, negative = cytotoxicity": "0.373%"}, {"compound": "CC(C)CCOCCC(C)C", "activity change, negative = cytotoxicity": "0.752%"}, {"compound": "NC(=O)c1ccc([N+](=O)[O-])cc1", "activity change, negative = cytotoxicity": "9.66%"}, {"compound": "CC1CCC(C(C)(C)O)CC1", "note": "(stereo not given)", "activity change, negative = cytotoxicity": "-14.7%"}, {"compound": "CCCCOC(O)CC", "note": "(stereo not given)", "activity change, negative = cytotoxicity": "1.15%"}, {"compound": "COc1ccc2cc1Oc1ccc(cc1)C[C@H]1c3c(cc4c(c3Oc3cc5c(cc3OC)CCN(C)[C@@H]5C2)OCO4)CCN1C", "activity change, negative = cytotoxicity": "17.1% [at 42.5 µM]"}, {"compound": "C=CCN1CCc2nc(N)sc2CC1", "activity change, negative = cytotoxicity": "-11.6% [at 42.5 µM]"}, {"compound": "CCOC(=O)Cn1c(=O)sc2cccc(Cl)c21", "activity change, negative = cytotoxicity": "-19%"}, {"compound": "CC(C)(C)c1ccc(O)c(O)c1", "activity change, negative = cytotoxicity": "14.8%"}, {"compound": "NS(=O)(=O)c1cc2c(cc1C(F)(F)F)NC(Cc1ccccc1)NS2(=O)=O", "note": "(stereo not given)", "activity change, negative = cytotoxicity": "8.03% [at 42.5 µM]"}, {"compound": "Cc1cc(=O)[nH]c(=S)[nH]1", "Potency": "inactive"}, {"compound": "CC(=O)Nc1ncc([N+](=O)[O-])s1", "activity change, negative = cytotoxicity": "-1.55% [at 42.5 µM]"}, {"compound": "CC(C)(COC(=O)c1ccccc1)COC(=O)c1ccccc1", "activity change, negative = cytotoxicity": "-1.25%"}, {"compound": "Cc1ccc(S(=O)(=O)NCl)cc1", "Potency": "inactive"}, {"compound": "CC(C)CCOCc1ccccc1", "activity change, negative = cytotoxicity": "5.12%"}, {"compound": "Nc1ccc(S(=O)(=O)c2ccc(N)cc2)cc1", "Potency": "inactive"}, {"compound": "CCCCCCCCSCCO", "activity change, negative = cytotoxicity": "6.74%"}, {"compound": "O=C(O)CCCl", "activity change, negative = cytotoxicity": "0.429%"}, {"compound": "CCCN(C1CCN(C(=O)C2CCNCC2)CC1)[C@@H]1CCc2ccc(OC)cc2C1", "activity change, negative = cytotoxicity": "8.5%"}, {"compound": "O=C1CCCCCCCCCCCCCC1", "activity change, negative = cytotoxicity": "0.7%"}, {"compound": "c1ccc2scnc2c1", "Potency": "inactive"}, {"compound": "CCn1cc(C(=O)O)c(=O)c2cc3c(cc21)OCO3", "activity change, negative = cytotoxicity": "-16.8%"}, {"compound": "CC1CCCC1", "activity change, negative = cytotoxicity": "13.7%"}, {"compound": "CN1C(=O)N(c2ccccc2Br)Cc2cnc(Nc3ccc4c(c3)OCC(CO)O4)nc21", "note": "(stereo not given)", "activity change, negative = cytotoxicity": "-23.1%"}, {"compound": "O=C1C(O)=C(O)C(=O)C(O)=C1O", "activity change, negative = cytotoxicity": "2.41% [at 42.5 µM]"}, {"compound": "CN(C)CCCCl", "activity change, negative = cytotoxicity": "0.638%"}, {"compound": "COCCOC(=O)C1=C(C)NC(C)=C(C(=O)OC/C=C/c2ccccc2)C1c1cccc([N+](=O)[O-])c1", "note": "(stereo not given)", "activity change, negative = cytotoxicity": "1.73% [at 42.5 µM]"}, {"compound": "Cc1nc2ccc(CN(C)c3ccc(C(=O)N[C@@H](CCC(=O)O)C(=O)O)s3)cc2c(=O)[nH]1", "activity change, negative = cytotoxicity": "-0.404% [at 42.5 µM]"}, {"compound": "Cc1cccc(C)c1NC(=O)c1ccccc1C(=O)O", "activity change, negative = cytotoxicity": "-3.18% [at 42.5 µM]"}, {"compound": "CCCCOCCOCCOCCO", "Potency": "inactive"}, {"compound": "CCCCCCCCCOC(=O)CCCCC(=O)OCCCCCCC", "activity change, negative = cytotoxicity": "-0.475%"}, {"compound": "O=C(OCc1ccccc1)c1ccccc1", "Potency": "inactive"}, {"compound": "CC(C)=CCC[C@H](C)CC=O", "activity change, negative = cytotoxicity": "-1.18%"}]}]}
